# Experimental data published in PubChem BioAssay AID1508600 (Functional Genomics Laboratory (NCATS/FGL), 2020).
# Hit rate of the full screen: of about 53,000 sequences, about 3,700 (7%) were called active.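 The calls were made as follows: active = gene knockdowns whose robust z-score for IL-1 alpha signal is at least 2 or at most -2, so actives lie on both sides; inactive = the rest.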 The entries come from a sample that favours actives as a whole.
# Assay: Components of the Cytosolic LPS Sensing Pathway: Gene Identification via Genome-wide siRNA Screen
# Conditions: RAW264.7 macrophages, IL-1a HTRF, actives lie on both sides, screened at 100 nM (by protocol), cells primed 5 h with Pam3CSK4 first
# Text: Non-canonical inflammasome activation by cytosolic LPS is a critical component of the host response to Gram-negative bacterial infection, however we lack a comprehensive understanding of the cellular processes that control this pathway. Here we describe a genome-wide siRNA screen to identify genes regulating the mouse macrophage IL-1 alpha response to cytosolic LPS.
# RAW264.7 cells were maintained in complete DMEM media, comprising DMEM with 4.5 g/L glucose, 10% FBS (Gemini Bio-Products, West Sacramento, CA), 2 mM Glutamine (Lonza) and 20 mM HEPES (Lonza), hereafter complete DMEM.
# The RNAi screen was conducted in 384-well format using the Ambion Silencer Mouse Genome siRNA Library (#4391425), which consists of three unique, nonoverlapping, nonpooled siRNAs for each of 17,000 gene targets. siRNA reagents ([…]) were stamped into 384-well white flat-bottom microplates (Corning, 3570) using a Velocity11 VPrep liquid handling system (Agilent) integrated into a BioCel robotic platform (Agilent) in columns 1-22, leaving columns 23-24 empty for negative (Ambion, Negative control #1) and positive (mouse Casp4) controls, respectively. The median value of each plate's negative control column was used to normalize sample wells, and the positive control was used to assess transfection efficiency and assay performance.
# Lipofectamine RNAiMAX Transfection Reagent ([…]; Invitrogen) was added in […] serum-free, antibiotic-free media to plate wells using a Thermo Scientific Matrix WellMate and Microplate Stacker. Plates were incubated for 45 min at room temperature to allow for the sufficient formation of siRNA-lipid complexes. Cells were seeded at a density of 1x10^4 cells per well in 20 microL media containing 20% (vol/vol) FBS without antibiotics. The final concentration of siRNA in each well was 100 nM. Cells were cultured for 48h at 37 degrees C in 5% CO2 before addition of […] of TLR ligand Pam3CSK4 for 5 hours. The medium was then removed, replaced with […] growth media and cell were transfected with […] of LipidA and TransIT-TKO (Mirus) for 24 hour. At the end of the LipidA treatment, […] of supernatant was transferred to a 384 Greiner Bio-one non-binding low volume plate and […] of IL-1a HTRF reagent (Cisbio, 62MIL1APEH) was added and incubated at room temperature overnight. The plates were read on an EnVision plate reader (PerkinElmer). Cell viability was measured by adding 20ul Cell Titer Glo to the original plate and running a luminescence read on the EnVision. The quantified IL-1a signal for each siRNA gene-targeted well was divided by the median of the negative control wells and multiplied by 100 to achieve a negative control normalized value for each well/siRNA. This normalized value was then used to generate a robust z-score by first taking the log of each value and then by subtracting the median and dividing by the […].
row,Sequence,z-score
1,GGCCAUGAGGAAAACAAGATT against Coro7,-1.01 (inactive)
2,GGAACUUAAGAACUUUCUATT against Calb1,2.3 (active)
3,CCAUUCAUACCAUACCUGUTT against Tmem50a,-0.521 (inactive)
4,CCUGAUAUUCCAUCCUGAATT against Acad10,-0.626 (inactive)
5,GGUCUGUCUCGUCUACAAUTT against Gstm1,2.98 (active)
6,GGCCCAAGAGAUUGAUCAATT against Ivd,-0.565 (inactive)
7,CCCAGUUGCUGUUCUUGACTT against Defb40,0.553 (inactive)
8,GGAGAAAGUCUUUGUGAACTT against Lipc,-1.1 (inactive)
9,GGAUUUUGUUGACAAUGAUTT against Ncaph,-0.0936 (inactive)
10,GGUCACAGAAUCGGUUUCATT against Cuta,1.02 (inactive)
11,GGCCCAAGAGAAUAUCCAGTT against Gm6460,0.281 (inactive)
12,GGCAGAUGUACUGAUUAAATT against Tmprss11g,1.05 (inactive)
13,GCUAGAUGUAGAUAGAUAATT against Plekhm3,-0.569 (inactive)
14,GGUCAAGGCUGUCAAGUUGTT against Wdr45b,-0.13 (inactive)
15,CCAUAGCAGGGAAGAUUUUTT against Kcnd2,3.78 (active)
16,GGUCGAAAGAAUAAUUUGUTT against Cct6a,-0.628 (inactive)
17,GUUACUUUGAUGUUGUCUATT against Pdgfrl,0.817 (inactive)
18,CCAUAUAUUAUGGACCUUATT against Hepacam2,-0.576 (inactive)
19,GGUGGUUACACAAGGAACATT against Phgdh,-0.314 (inactive)
20,GGAGGUGAUGCAGAUGCUGTT against Gpi1,3.06 (active)
21,GCACAAACUUAUGCUCUUUTT against Klrc3,-1.76 (inactive)
22,GGCUCAAGCGAAAAGCAGATT against Serping1,-0.46 (inactive)
23,GGGUGCUCUGAAGAAGCAATT against Olfr488,-2.04 (active)

row,Sequence,z-score
1,GGUUGCUAUGAUUUUUGUUTT against Itsn1,0.52 (inactive)
2,GCGGCUUAGUCCAUCAGGATT against Aplf,0.819 (inactive)
3,GGAUUCUAGGAGAGAAUCATT against Cplx3,0.897 (inactive)
4,CCUGACGAUUGAGUAUCAUTT against Tubgcp4,-0.267 (inactive)
5,GGAUGAGAGGUAAAGUAACTT against Nptxr,0.802 (inactive)
6,CCUACUUGGGAAAGUUCGCTT against Egr3,1.5 (inactive)
7,GCUCAGCUGUGGGUAAUACTT against Raver2,-2.77 (active)
8,GGCAUUAUCUACAUGCACATT against Olfr1287,0.228 (inactive)
9,GGAAGAUGCCUACUUCAGATT against 4632433K11Rik,2.5 (active)
10,CCGAGGUGAUUAGGAUAACTT against Traf3ip1,-0.694 (inactive)
11,GGAGAAGAGCAGAAUAUGCTT against Baz1a,-1.48 (inactive)
12,GCCGUUGCCUUUCAAGGGATT against Inhbe,-0.112 (inactive)
13,GCCGGAAACUCAAGAUAGCTT against F830208F22Rik,-0.74 (inactive)
14,GGGAGAAGGUGGAAAUACUTT against Hdgfl3,1.63 (inactive)
15,CCUAAACUCACUCUUGUGUTT against Chrna6,-0.000677 (inactive)
16,GGAAUUAAGUCAUCAGGAATT against Slc6a5,-0.763 (inactive)
17,GCACGCUAUUGGCUAUGAGTT against BC052040,-0.0182 (inactive)
18,CGAGCACACUUUUGAAGAATT against Gm5089,1.33 (inactive)
19,GGAUGAGCAAGAAAUCCCUTT against Ccdc137,-0.873 (inactive)
20,GGUACGAAGGAAAAUUUACTT against 2810407A14Rik,2.72 (active)
21,GGUCAUGAAAAAUGACAGCTT against Klra2,0.126 (inactive)
22,GGUGAAGGUACGAGUAAGATT against Prkra,-0.809 (inactive)
23,GGAAACUUGAUUAUUUAGGTT against Vrk2,0.915 (inactive)

row,Sequence,z-score
1,GGUUUGGUUGAAAUUGAACTT against Smc5,-1.16 (inactive)
2,GGUUGUGCCAGAGGAGAUUTT against Scrib,0.963 (inactive)
3,GGCUUACAGUUCCAUAUGGTT against Olfr401,-1.11 (inactive)
4,GGAAAAAGACUUCUAUCACTT against Ly6g6g,-2.03 (active)
5,AAUUCUGGACGAGGAGCAUTT against Abcc5,3.22 (active)
6,GGUUUGAAAUAUUGUGGAUTT against Spdye4b,-1.23 (inactive)
7,GGUGUCUCUGAUGAAUCACTT against Syt15,1.21 (inactive)
8,AUGCUUUUUGGAGCCAUAUTT against Olfr307,3.07 (active)
9,CCACGACGUACAUCCAUAATT against Tmem181a,-1.02 (inactive)
10,GGAAAGUGUGUGUUAUAUUTT against Zfp358,1.98 (inactive)
11,GGUGAUGUAUAUUGAGUCUTT against Sdcbp2,0.149 (inactive)
12,GCUCAUCGUGUUCGCUAUATT against Tuft1,-0.235 (inactive)
13,GCCUUGGACAAAAACACUATT against Ryk,-0.917 (inactive)
14,GGAAAGUUGUGAACUCUAATT against Olfr1157,0.583 (inactive)
15,GGAUCAACAGAGGUUGGCATT against Aldh1a7,-2.03 (active)
16,GGAGUUCACCAGCUACCAATT against Myoz3,-0.537 (inactive)
17,GCAAUCUAUAAGAGGUACATT against Axin2,1.79 (inactive)
18,GGAGCGAGUAGACAUUCUGTT against Rdh13,1.72 (inactive)
19,GGAUUCCAGAUUAAAUGAUTT against Rfc1,1.09 (inactive)
20,GCCUUUACUGGAUUCAUUGTT against Acadm,2.53 (active)
21,GUAUGAACCUAACACAUUCTT against Vmn1r188,0.493 (inactive)
22,GGCUUUACUACUCAACCAUTT against Gjb3,-0.388 (inactive)
